Common to all, as to conditions: concentration: 1 μM, replicates: in singlicate; n = 1
For test [1], the system named is T1, PCTK2.
T1 construct: gene CDK17

In test [2] the test system is T2, PCTK3.
T2 construct: gene CDK18

The test system of test [3] is PDGFRA.
Test [4] relates to PDGFRB.
The test system of test [5] is PDPK1.
Test [6] deals with PFTAIRE2.
The subject of test [7] is T3, PFTK1.
T3 construct: gene CDK14

Test [8] deals with PHKG1.
The subject of test [9] is PHKG2.
Test [10] relates to PIK3C2B.
Test [11] relates to PIK3C2G.
Test [12] concerns PIK3CA.
Test [13] has as its system PIK3CB.
For test [14], the system named is PIK3CD.
In test [15] the test system is PIK3CG.
The test system of test [16] is T4, PIK4CB.
T4 construct: gene PI4KB

Test [17] relates to PIKFYVE.
The subject of test [18] is PIM1.
The subject of test [19] is PIM2.
The test system of test [20] is PIM3.

Data on 10 compounds can be found in PMC5540273 (PLoS ONE, 2017).
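Further: KINOMEscan kinase panel screen.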

As for `COc1cc(Nc2ncc3c(C)nc(-c4cc5ccccc5[nH]4)n3n2)cc(OC)c1OC` [GW869516], the “%Inh” value in test [1] is 32%; in test [2], 6%; in [3] it was 0%; in [4], 29%; in test [5], 0%; in [6], 0%. For the same compound, the “%Inh” value in test [7] is 4%; in test [8] it was 27%; in test [9], 0%; in [10], 0%; in test [11], 0%; in test [12], 0%. Besides, the “%Inh” value stood at 0% in [13]; 0% in [14]; 30% in test [15]; 0% in test [16]; 0% in [17]; 4% in test [18]. Moreover, the “%Inh” value in test [19] and in test [20] was 0% throughout.
In the case of `Nc1n[nH]c2cnc(-c3ccccc3)cc12` [SB-642124], the “%Inh” value in test [1] came to 0%; in test [2] it was 10%; in [3] it was 0%; in test [4], 21%; in [5], 0%; in test [6], 3%. The “%Inh” value in test [7] is 19%; in test [8], 0%; in test [9], 0%; in test [10], 0%; in [11], 0%; in test [12] it was 0%. In addition, the “%Inh” value in test [13] was 0%; in test [14], 0%; in test [15], 0%; in test [16] it was 14%; in test [17], 0%; in test [18] it was 38%. Further, the “%Inh” value is recorded as 0% in test [19] and 13% in test [20].
For `Cc1ccc(C(=O)Nc2ccc(Nc3ccnc4cc(-c5nccs5)ccc34)cc2O)cc1.Cl` [GW494702], the “%Inh” value in test [1] was 0%; in [2], 0%; in [3], 28%; in test [4] it was 74%; in test [5], 10%; in test [6], 7%. Further, the “%Inh” value was found to be 0% in test [7]; 4% in test [8]; 0% in test [9]; 0% in test [10]; 23% in test [11]; 0% in test [12]. Also, the “%Inh” value was determined as 0% in [13]; 0% in test [14]; 0% in test [15]; 30% in test [16]; 0% in [17]; 0% in [18]. For the same compound, the “%Inh” value in test [19] turned out to be 6%; in [20], 0%.
Regarding `O=C(NC1CCN(c2ccnc(Nc3ccc(F)cc3)n2)C1)c1cc2ccccc2s1` (centres unmarked) [GSK1379716], the “%Inh” value amounted to 11% in test [1]; 32% in [2]; 0% in test [3]; 28% in test [4]; 0% in test [5]; 25% in test [6]. The “%Inh” value in test [7] amounted to 13%; in test [8], 19%; in test [9] it was 7%; in test [10] it was 0%; in test [11] it was 0%; in [12], 0%. In addition, the “%Inh” value was found to be 0% in [13]; 0% in [14]; 0% in [15]; 0% in test [16]; 4% in [17]; 20% in test [18]. For the same compound, the “%Inh” value turned out to be 0% in test [19] and 11% in test [20].
`CSc1cccc2c(-c3ccncn3)c(-c3ccc(F)cc3)nn12` [GW514786]: the “%Inh” value turned out to be 0% in test [1]; 14% in [2]; 0% in test [3]; 7% in [4]; 0% in test [5]; 20% in test [6]. Moreover, the “%Inh” value in test [7] is recorded as 28%; in [8], 12%; in [9], 0%; in test [10], 0%; in test [11], 0%; in [12] it was 0%. Besides, the “%Inh” value is reported as 0% in test [13]; 0% in test [14]; 0% in test [15]; 0% in [16]; 19% in test [17]; 0% in [18]. The “%Inh” value in [19] was determined as 0%; in test [20], 15%.
As for `Cc1ccc(C)c(NC(=O)NC2CCN(c3ccnc(Nc4ccc(F)cc4)n3)C2)c1` (centres unmarked) [GSK1379720], the “%Inh” value in test [1] turned out to be 0%; in test [2] it was 10%; in test [3] it was 0%; in [4], 4%; in [5], 0%; in [6], 4%. For the same compound, the “%Inh” value in test [7], in test [8], in test [9], in test [10], in test [11] and in test [12] was 0% in each case. For the same compound, the “%Inh” value was 0% in [13]; 8% in test [14]; 0% in test [15]; 0% in test [16]; 0% in test [17]; 15% in test [18]. Also, the “%Inh” value in test [19] and in test [20] was 0% each time.
For the compound `CN(C)Cc1ccc(-c2ccc3c(Nc4ccc(Oc5ccccn5)cc4)ccnc3c2)o1` [GW567148], the “%Inh” value in [1] was found to be 0%; in test [2], 0%; in [3], 82%; in [4], 98.7%; in test [5], 0%; in test [6] it was 0%. Also, the “%Inh” value in test [7] was found to be 0%; in [8], 2%; in [9], 0%; in test [10] it was 0%; in [11], 0%; in test [12], 0%. Also, the “%Inh” value in [13], in test [14], in test [15], in test [16], in test [17] and in [18] was 0% in each case. The “%Inh” value in [19] and in test [20] was 0% throughout.
`Cn1cc(-c2[nH]c3cc(NC(=O)[C@H](N)C4CCCCC4)cc4c3c2C=NNC4=O)cn1`: the “%Inh” value in [1] came out at 0%; in [2], 0%; in test [3] it was 99.7%; in test [4], 100%; in test [5] it was 75%; in [6], 5%. For the same compound, the “%Inh” value is recorded as 5% in [7]; 65% in test [8]; 23% in [9]; 49% in test [10]; 0% in test [11]; 0% in test [12]. For the same compound, the “%Inh” value stood at 9% in [13]; 6% in test [14]; 0% in test [15]; 0% in test [16]; 1% in test [17]; 39% in test [18]. Besides, the “%Inh” value in test [19] is recorded as 0%; in [20] it was 46%.
Take `COc1cccc(C(=O)Nc2cccc(Oc3ccc4nc(NC(=O)C5CC5)cn4n3)c2)c1`: the “%Inh” value in test [1] was found to be 0%; in test [2], 12%; in test [3], 99.9%; in [4] it was 100%; in [5] it was 0%; in [6], 8%. For the same compound, the “%Inh” value in test [7] is reported as 4%; in test [8], 0%; in test [9], 0%; in test [10] it was 0%; in test [11], 1%; in [12], 0%. Further, the “%Inh” value in [13] is given as 0%; in [14], 0%; in test [15] it was 0%; in [16], 0%; in test [17] it was 0%; in test [18] it was 9%. Moreover, the “%Inh” value in test [19] is listed as 11%; in test [20], 17%.
In the case of `Clc1ccc(-c2nn3ncccc3c2-c2ccnc(Nc3ccc4c(c3)OCCO4)n2)cc1` [GW829116], the “%Inh” value in test [1] came out at 0%; in test [2], 0%; in test [3] it was 24%; in test [4], 99.9%; in [5], 0%; in test [6] it was 0%. Besides, the “%Inh” value in [7], in [8], in [9], in [10], in test [11] and in test [12] was 0% throughout. For the same compound, the “%Inh” value in [13] is recorded as 0%; in test [14] it was 0%; in test [15] it was 0%; in test [16] it was 0%; in test [17] it was 25%; in test [18], 13%. Moreover, the “%Inh” value in test [19] was determined as 6%; in test [20] it was 0%.
